Results reported in ChEMBL document CHEMBL4513149, “CO-ADD screening of MMV (CH) - MMV compounds” (2021).
Measured potencies and affinities stand elsewhere.

Experiments:
Klebsiella pneumoniae = conditions: Concentration 20 uM; ASSAY_TEST Inhibition of Bacterial Growth; detection method Absorption (OD600); MEDIA CAMHB; plate type 384well; NBS; CORNING #3640; time 18 hr
Candida albicans = conditions: 20 µM
Cryptococcus neoformans = conditions: Concentration 20 uM; ASSAY_TEST Inhibition of Fungal Growth; detection method Resazurin; Absorption (OD600-OD570); plate type 384well; NBS; CORNING #3640

SMILES	Inhibition (Klebsiella pneumoniae) [%]	Inhibition (Candida albicans) [%]	Inhibition (Cryptococcus neoformans) [%]
CNCCC(Oc1ccc(C(F)(F)F)cc1)c1ccccc1 (stereo not given) [FLUOXETINE]	7.93	1.88	2.51
Cc1nn(C)c(C)c1NS(=O)(=O)c1c(Cl)cc(-c2ccnc(N3CCNCC3)c2)cc1Cl	16.22	6.45	-5.82
CC1(C)OB(O)c2ccc(C3=NOC(c4cc(Cl)c(F)c(Cl)c4)(C(F)(F)F)C3)cc21 (stereo not given)	23.09	3.03	-7.16
CC(=O)Oc1ccccc1C(=O)Nc1ncc([N+](=O)[O-])s1 [NITAZOXANIDE]	13.55	26.7	17.15
Nc1c2c(nc3sc4c(c13)CCCC4)CCCC2	3.88	0.42	-9.94
Cc1nn(Cc2ccccc2)c(Cl)c1C(=O)NC1CCCCCC1	0.72	5.99	-4.17
CO[C@@H](C(=O)N1Cc2[nH]nc(NC(=O)c3ccc(N4CCN(C)CC4)cc3)c2C1)c1ccccc1 [DANUSERTIB]	10.18	3.17	-4
Cc1cc(C2=NOC(c3cc(Cl)c(F)c(Cl)c3)(C(F)(F)F)C2)ccc1C(=O)NCc1ccc2c(c1)C(C)(C)OB2O (stereo not given)	14.68	4.25	-8.68
Cc1cccc(C(=O)Nc2ccnc(N(C)C3CCN(CC(C)C)CC3)c2)c1	8.58	4.57	-6.76
CO[C@@H]1CN(c2ccc(C#CC3(O)CN4CCC3CC4)c(Cc3ccccc3)n2)C[C@H]1O (stereo not given in full)	0.81	1.57	0.17
